Compound activity (PubChem)
Compounds with a hit are over-represented: about 6.2% of the library has one in this group of screens.
HCMV antiviral – human cytomegalovirus inhibition; activity change, negative = inhibition, % at 57.5 µM; HFF cells, HCMV-luciferase reporter, 72 h; hits give low values; AID 1259415; hit rate 4.5% among 410,000; in the data active = activity change below about -60%; inconclusive = no clear call, values can overlap the other calls; inactive = above about -39%
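Steps: HFFs plated, 16 h 37C; compounds added; HCMV-luciferase added to MOI 1 PFU/cell; 72 h 37C; OneGlo reagent, 5 min room temperature; luminescence read, normalized to controls.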
FMDV inh – foot and mouth disease virus antiviral activity; FMDV antiviral cell-based qHTS; Potency, µM (top dose mostly 57.9 µM), hits mostly inhibitors; hit rate 1.2% among 410,000; AID 1159524; calls by dose curve; tested in HEK293T cells; note: read-out not given here; nearly all actives have a fitted effect of over 45% in size
Lassa entry inh – Lassa virus entry inhibition | Lassa virus pseudotype entry inhibition, cell reporter | Potency, µM (highest dose often 37.9 µM), usual class: inhibitors | hit rate 1.2% among 300,000; calls by dose curve; tested in HEK293 cells; note: nearly all actives have a fitted effect of over 50% in size
MARV entry inh – blocks Marburg virus binding to or entry into cells; Marburg virus pseudotyped entry inhibition, cell reporter; Potency, µM (series often up to 37.8 µM), most hits filed as inhibitors; hit rate 1.8% among 300,000; AID 540276; calls by dose curve; tested in HEK293 cells
Of the large screens only hits and unclear results are named; the others gave an inactive call.

Cc1ccc(C)c(N2CCN(C(=O)CN3C(=O)CSc4c3c(C)nn4-c3ccccc3)CC2)c1	FMDV inh 35.5µM (no result: MARV entry inh)
O=C1CC(c2ccc(F)c(Br)c2)C2=C(CCCC2=O)N1 (configuration not stated)	HCMV antiviral -102, FMDV inh inconclusive
CCC1Oc2ccc(C)cc2N(CC(=O)N(Cc2ccc(C)o2)C2CCCC2)C1=O (configuration not stated)	FMDV inh 22.4µM, Lassa entry inh inconclusive, MARV entry inh inconclusive
COc1ccc(NC(=O)CSC2=Nc3ccccc3C3=NC(CCC(=O)NCCc4ccccc4)C(=O)N23)cc1 (configuration not stated)	none (no result: MARV entry inh)
CNC(=O)COC(=O)c1c2c(nc3ccccc13)CCC2	none (no result: Lassa entry inh, MARV entry inh)
C[C@@H]1CCCN1[C@@H]1C[S+](=O)([O-])N[C@@H]1COCc1ccccc1	none (no result: HCMV antiviral, FMDV inh, MARV entry inh)
CC(=NCc1ccc(F)cc1)c1c(O)n(C)c(=O)n(C)c1=O	MARV entry inh 0.33µM
COc1ccc2c(c1)[C@@H](NS(C)(=O)=O)[C@H](C)[C@@H](c1ccccc1)N2C(=O)Nc1ccc(C(F)(F)F)cc1	none (no result: FMDV inh, Lassa entry inh, MARV entry inh)
COc1ccc(CNC(=O)c2cc3cccc4c3n2CC(C)S4)cc1OC (configuration not stated)	none (no result: MARV entry inh)
CCCCC(=O)N(C)c1c(CC)nc2c(OCC(=O)C(C)(C)C)cccn12	none (no result: Lassa entry inh, MARV entry inh)
COc1cccc(CNC(=O)c2c(OC)cc(=O)n3c2CCN(C(=O)C2CC24CCCC4)CC3)c1 (configuration not stated)	none (no result: HCMV antiviral, Lassa entry inh, MARV entry inh)
COc1ccc(NC(=O)c2oc3ccc(S(=O)(=O)N(C)C4CCCCC4)cc3c2C)cc1Cl	HCMV antiviral -77 (no result: MARV entry inh)
O=C(CCn1c(=O)c2cccn2c2ccc(F)cc21)NCc1cccc(F)c1	none (no result: Lassa entry inh, MARV entry inh)
O=C(c1ccc(S(=O)(=O)c2ccccc2Cl)c([N+](=O)[O-])c1)N1CCN(Cc2ccccc2)CC1	HCMV antiviral -85, FMDV inh 11µM, Lassa entry inh inconclusive, MARV entry inh inconclusive
O=C1CC2(CCCCC2)Oc2ccccc21	none (no result: Lassa entry inh, MARV entry inh)
N#C/C(=C/c1ccc(N2CCCCC2)o1)c1cccc(F)c1	Lassa entry inh inconclusive, MARV entry inh inconclusive
COc1ccc(C(=O)Nn2c(SCC(=O)N3CCC(C)CC3)nc3ccccc3c2=O)cc1	HCMV antiviral -62, FMDV inh 11µM, Lassa entry inh 8.2µM, MARV entry inh 1.6µM
COCCCNC(=O)CCn1c(=O)c2ccccc2n(CC(=O)Nc2c(C)cc(C)cc2C)c1=O	none
CCCCCC(=O)N/N=C(\C)c1ccc(NC(=O)c2ccco2)cc1	Lassa entry inh 3.5µM
COc1ccc(CN(C)C[C@@H]2OCCCC[C@H](C)Oc3ccc(NC(=O)Nc4ccc(F)cc4)cc3C(=O)N([C@H](C)CO)C[C@H]2C)cc1	HCMV antiviral -102, FMDV inh inconclusive (no result: Lassa entry inh, MARV entry inh)
COc1ccc(CN2CCN(CCCc3ccccc3)C(CCO)C2)c(OC)c1 (configuration not stated)	none (no result: Lassa entry inh, MARV entry inh)
CC(=O)c1cc(-c2ccccc2)n(CCC(=O)Nc2ccc(C)cc2C)c1C	none (no result: MARV entry inh)
CCOc1ccccc1NC(=S)N(CCCN1CCOCC1)Cc1cn(C)c2ccccc12	HCMV antiviral inconclusive, Lassa entry inh inconclusive, MARV entry inh inconclusive
Cc1ccc2c(CN(Cc3ccccc3)Cc3ccccc3)cc(=O)oc2c1	MARV entry inh inconclusive (no result: Lassa entry inh)
COc1ccc(-c2noc(CCC(=O)NCCN3CCN(c4ccccc4F)CC3)n2)cc1	FMDV inh inconclusive, Lassa entry inh inconclusive, MARV entry inh inconclusive
CN(C)CCCN1c2ccccc2Sc2ccc(C(F)(F)F)cc21	HCMV antiviral inconclusive, Lassa entry inh 21µM, MARV entry inh 6.3µM
COC(=O)c1ccc(C(=O)OC)c(NC(=O)CN2CCN(c3ccccc3)CC2)c1	Lassa entry inh inconclusive, MARV entry inh 9.2µM
Cc1onc(-c2ccccc2)c1CNS(=O)(=O)c1ccc(F)cc1F	none (no result: Lassa entry inh, MARV entry inh)
CCOC(=O)C1(C)C=C(Nc2ccc(O)cc2)C(=O)N1c1ccc(O)cc1 (configuration not stated)	HCMV antiviral -70, MARV entry inh inconclusive
COc1ccc(OC)c(S(=O)(=O)N2CCC(C(=O)Nc3ccccc3)CC2)c1	MARV entry inh inconclusive
COC(=O)c1sc2cc([N+](=O)[O-])cc(SCC(C)C)c2c1N	HCMV antiviral -63.5
O=C(c1cn(CCOc2ccccc2F)c2ccccc12)C1CCCCC1	none
COc1cc(/C=N/O)ccc1OCc1ccc(Cl)cc1	none (no result: FMDV inh, Lassa entry inh, MARV entry inh)
O=C(Nc1ccccc1)c1nn(-c2ccccc2)c(=O)cc1C(F)(F)F	none
COc1ccc(/C(C)=N/NC(=O)c2nnn(-c3nonc3N)c2-c2cccs2)cc1OC	HCMV antiviral active
COc1cccc(NC(=O)N2CC(=O)N3[C@@H](CO)[C@@H](c4ccc(Br)cc4)[C@@H]3C2)c1	none (no result: FMDV inh, Lassa entry inh, MARV entry inh)
Cc1nc2ccc(S(=O)(=O)CCC(=O)NCc3ccc(Cl)cc3)cc2s1	none (no result: FMDV inh, Lassa entry inh, MARV entry inh)
CN(C)c1cccc(C(=O)N[C@H]2CC[C@@]34CCCN3C(=O)CCC[C@H]4[C@H]2Cc2ccccc2)c1	none (no result: FMDV inh, Lassa entry inh, MARV entry inh)
O=C(COC(=O)c1ccco1)NCc1ccccc1Cl	none
NC(Cc1ccc(C(F)(F)F)cc1)c1csc(NC(=O)Nc2ccccc2Oc2ccccc2)n1 (configuration not stated)	HCMV antiviral -102 (no result: Lassa entry inh, MARV entry inh)
CCN1CCN(c2cc(C)c3cc(NC(=S)N4CC(C)CC(C)C4)ccc3n2)CC1 (configuration not stated)	HCMV antiviral inconclusive, MARV entry inh inconclusive
CN1C(=O)Cc2cc(S(=O)(=O)CCC(=O)N3CCN(c4cccc(Cl)c4)CC3)ccc21	FMDV inh inconclusive (no result: MARV entry inh)
COc1ccc(S(=O)(=O)N(CC(=O)NCc2ccco2)c2ccccc2OC)cc1	HCMV antiviral -65
CC(C)c1ccc(/C=C/C(=O)NC(=S)Nc2ccc(CN3CCOCC3)cc2)cc1	HCMV antiviral inconclusive, FMDV inh 20µM, Lassa entry inh inconclusive, MARV entry inh inconclusive
O=C(CC(c1ccccc1)c1ccccc1O)N1CCCCC1 (configuration not stated)	HCMV antiviral -82 (no result: Lassa entry inh, MARV entry inh)
NC(Cc1ccc(C(F)(F)F)cc1)c1csc(Nc2ccc(C(=O)c3ccccc3)cc2)n1 (configuration not stated)	HCMV antiviral -63 (no result: Lassa entry inh, MARV entry inh)
Cc1nn(Cc2ccccc2)c(C)c1C(=O)OCC(=O)c1cc(C)n(C2CC2)c1C	HCMV antiviral inconclusive, Lassa entry inh 15µM
COc1cccc(C2=NC(C)(CC(=O)NCc3ccccc3F)ON2C)c1 (configuration not stated)	none (no result: FMDV inh, Lassa entry inh, MARV entry inh)
NC(=O)[C@@H]1CC2(CC(c3cccc(NC(=O)CC(c4ccccc4)c4ccccc4)c3)=NO2)CN1C(=O)c1ccc(Cl)cc1 (some centres not stated)	HCMV antiviral -72.4 (no result: Lassa entry inh, MARV entry inh)
Cc1cc(C)nc(/N=C(\N)Nc2ccc(OCCC(C)C)cc2)n1	HCMV antiviral inconclusive, FMDV inh 8.9µM, MARV entry inh inconclusive
O=C(NCCN1CCOCC1)c1cc2n(n1)[C@@H](C(F)(F)F)C[C@H](c1ccc(F)cc1)N2	none (no result: HCMV antiviral, FMDV inh, Lassa entry inh)
O=C1CN(C(=O)c2cccc(Br)c2)C(c2ccccc2)c2cc(Cl)ccc2N1 (configuration not stated)	HCMV antiviral -63, Lassa entry inh inconclusive (no result: MARV entry inh)
CCCN1C(=O)/C(=C/c2ccc3c(c2)OCO3)NC1=S	none (no result: Lassa entry inh, MARV entry inh)
CC(=O)c1ccc2cccc3c2c1N=CN3C	HCMV antiviral -63 (no result: FMDV inh)
CCCCCCCn1c2c(c(=N)c3c1CCC3)CCCC2	HCMV antiviral -94.9, FMDV inh 3.16µM, Lassa entry inh inconclusive, MARV entry inh inconclusive
COc1ccc(N2C(=O)CS(=O)(=O)C23C(=O)N(Cc2c(F)cccc2Cl)c2ccccc23)cc1 (configuration not stated)	FMDV inh inconclusive, Lassa entry inh inconclusive (no result: MARV entry inh)
CCN1CCN(Cc2ccc(NC(=O)c3cc(NC(=O)c4ccc5n[nH]nc5c4)cc(OC)c3)cc2C(F)(F)F)CC1	none (no result: Lassa entry inh, MARV entry inh)
Cc1cc(C(=O)OCC(=O)Nc2ccccc2)c(C)o1	none
CCOC(=O)N1CCN(c2ccc(S(=O)(=O)N(Cc3ccccc3)Cc3ccccc3)cn2)CC1	HCMV antiviral -90, FMDV inh inconclusive, MARV entry inh inconclusive
COC(=O)c1[nH]c2ccc(C)cc2c1NC(=O)CN1CCN(c2ccc(F)cc2)CC1	HCMV antiviral -83, FMDV inh 25µM, Lassa entry inh 13µM, MARV entry inh inconclusive
OC(c1cccnc1)c1ccc2c(c1)CN(Cc1cn(-c3ccccc3)nc1-c1ccccc1)CCO2 (configuration not stated)	none (no result: HCMV antiviral, Lassa entry inh, MARV entry inh)
